Values joined by “and” are separate entries in the source; they are usually repeats but may differ in a detail not shown here. Equal entries are not always repeated. Records with an inconclusive call do not appear. Entries that show only a call come without a potency. A number with no mark means an inactive call. Active and inactive are the calls of the source. Calls come from the whole dose curve; as a rule, active = well fitted activation curve with a large enough effect in the repeat runs; inconclusive = weak or mixed curves; inactive = flat fitted curve, though single readings scatter.
Test: A CellTox Green Cytotoxicity Assay to monitor cytotoxicity in HEK293 cells - 32 hour (AID 1224881); note: nearly all actives have a fitted effect of over 40% in size
Details: CellTox Green fluorescence; series mostly up to 76.8 µM; cytotoxicity increase: at the top concentration
Source text: National Center for Advancing Translational Sciences [NCATS]
NIH Chemical Genomics Center [NCGC]
U.S. Environmental Protection Agency [EPA]
National Institutes of Environmental Health Sciences [NIEHS]
National Toxicology Program [NTP]
Cell-based models are critical for drug discovery. Determining the natural cytotoxic effects resulting from test compounds is an essential research activity. A CellTox Green Cytotoxicity Assay to monitor cytotoxicity in real time of continues cell culture during 40 hours of the compound treatment was used to screen Tox21 10K library compounds in Hek293 cells. CellTox Green Cytotoxicity Assay is a nonlytic, homogeneous, biofluorescent method to measure cytotoxicity in cell culture after experimental manipulation. The assay system uses a proprietary asymmetric cyanine dye that is excluded from viable cells but preferentially stains the dead cell's DNA. […] Viable cells produce no appreciable increases in fluorescence. Therefore, the fluorescence signal produced by the binding interaction with dead cell DNA is proportional to cytotoxicity.
The mixture of Hek293 cell suspension and reagents were dispensed at 600cells/6 ul/well in 1536-well tissue culture treated black solid bottom plates using a Multidrop dispenser. After the assay plates were incubated at a 37 C/5% CO2 incubator for 5 hours, 23 nL of compounds dissolved in DMSO, positive and negative controls was transferred to the assay plate by a pintool work station. The plates were incubated at 37 C for 40 hours. The fluorescence intensity were measured at 0h, 8h, 16h, 24h, 32h and 40h time points using ViewLux plate reader during compound treatment.
For CCCCCC1=CCCC1=O, the Potency was “inactive”. For OCC(CO)(CBr)CBr, the “cytotoxicity increase” value was -10.3%. In the case of CC1=C(C)S(=O)(=O)CCS1(=O)=O, the “cytotoxicity increase” value is reported as 4.38%. In the case of CCCCCCCCCC, the Potency is reported as “inactive”. For CCN(CC)c1ccc(C(=O)c2ccccc2C(=O)O)c(O)c1, the Potency was “inactive”. With Cc1cnc(C(=O)NCCc2ccc(S(=O)(=O)NC(=O)NC3CCCCC3)cc2)cn1 the Potency was “inactive”. With CCCC(C)=O the Potency was “inactive”. With c1ccc(OCCOc2ccccc2)cc1 the Potency was “inactive”. For CC(C)(N)CO, the Potency was “inactive”. With C#C[C@]1(O)CC[C@H]2[C@@H]3CCC4=CC(=O)CC[C@@H]4[C@H]3CC[C@@]21C the Potency was “inactive”. With CSCCC=O the Potency was “inactive”. In the case of C=C(C)C(=O)Nc1ccc(Cl)c(Cl)c1, the Potency is reported as “inactive”. In the case of ON=C1CCCCC1, the Potency is reported as “inactive”. In the case of OCCOCCOCCO, the Potency is reported as “inactive”. For O=C(OCCOCCOC(=O)c1ccccc1)c1ccccc1, the Potency was “inactive”. In the case of COCCCOc1ccnc(CS(=O)c2nc3ccccc3[nH]2)c1C (stereo not given), the “cytotoxicity increase” value is reported as -12.3% [at 35.3 µM]. With COc1cc(Cc2cnc(N)nc2N)cc(OC)c1OC the Potency was “inactive”. With CCCCCOC(C)=O the Potency was “inactive”. With COc1ccc(Nc2ccccc2)c(C)c1 the “cytotoxicity increase” value was -0.644%. In the case of Nc1cc([N+](=O)[O-])ccc1O, the “cytotoxicity increase” value is reported as -1.55%. In the case of CC(=O)OCC(=O)[C@@]12N=C(C)O[C@@H]1C[C@H]1[C@@H]3CCC4=CC(=O)C=C[C@]4(C)[C@H]3[C@@H](O)C[C@@]12C, the Potency is reported as “inactive”. In the case of CCCCCCCCCCCCOCCO, the Potency is reported as “inactive”. For CCN(CC)CCCC(C)Nc1ccnc2cc(Cl)ccc12 (stereo not given), the cytotoxicity increase was -12.6% [at 6.97 µM] and 3.44% [at 15.8 µM]. With CC1CCC2CC1C2(C)C (stereo not given) the Potency was “inactive”. For O=C(O)c1ccc(C(=O)O)cc1, the Potency was “inactive”. With CCCCN(CCCC)CCCC the Potency was “inactive”. For O=P(OC(CCl)CCl)(OC(CCl)CCl)OC(CCl)CCl, the Potency was “inactive”. With CC(=O)CC(=O)Nc1ccccc1 the Potency was “inactive”. For Nc1ccccc1[N+](=O)[O-], the Potency was “inactive”. In the case of CCCCC(CC)COC(=O)CCCCC(=O)OCC(CC)CCCC (stereo not given), the Potency is reported as “inactive”. In the case of CC(C)c1ccc(S(=O)(=O)O)cc1, the Potency is reported as “inactive”. In the case of O=C(CC(C(=O)OC1CCCCC1)S(=O)(=O)O)OC1CCCCC1 (stereo not given), the Potency is reported as “inactive”. In the case of CCCCCC/C(C=O)=C\c1ccccc1, the “cytotoxicity increase” value is reported as -1.62%. For CC(c1cc2ccccc2s1)N(O)C(N)=O (stereo not given), the “cytotoxicity increase” value was 2.99% [at 35.3 µM]. For O=S1(=O)CC=CC1, the Potency was “inactive”. With Cc1ccc(S(N)(=O)=O)cc1 the Potency was “inactive”. For CCCCC(CC)COC(=O)CS (stereo not given), the Potency was “inactive”. In the case of Cc1cccnc1, the Potency is reported as “inactive”. In the case of COc1ccc(Cl)cc1C(=O)NCCc1ccc(S(=O)(=O)NC(=O)NC2CCCCC2)cc1, the Potency is reported as “inactive”. For COS(C)(=O)=O, the Potency was “inactive”.
